Test results taken from PubChem BioAssay (Tox21).
“And” between values parts separate entries of the source, which are not always exact repeats. Equal entries are not always repeated. Records with an inconclusive call do not appear. A structure can be active in one record and inactive in another. The source made the active and inactive calls. Unless noted, calls come from the whole dose curve; as a rule, active = well fitted curve in the direction sought with a large enough effect in the repeat runs; inconclusive = weak or mixed curves; inactive = no such curve, though single readings can be large; an effect the other way counts as inactive or inconclusive.

Legend:
[1] = A CellTox Green Cytotoxicity Assay to monitor cytotoxicity in HepG2 cells - 0 hour (AID 1224882); note: nearly all actives have a fitted effect of over 35% in size
In short: (§1)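 Cytotoxicity was tracked as dead-cell DNA fluorescence in HepG2 cells treated with test compounds at 37 C; each time-point value comes from one kinetic series spanning 0, 8, 16, 24, 32 and 40 h.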

[2] = A CellTox Green Cytotoxicity Assay to monitor cytotoxicity in HepG2 cells - 32 hour (AID 1224883); note: nearly all actives have a fitted effect of over 50% in size; note: potency is the fitted concentration of half-maximal effect
In short: as §1

[3] = A CellTox Green Cytotoxicity Assay to monitor cytotoxicity in HEK293 cells - 8 hour (AID 1224884); note: nearly all actives have a fitted effect of over 35% in size
In short: (§2)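 Real-time, in one plate: 600 HEK293 cells/well with dead-cell DNA dye, pinned compound after 5 h, 37 C incubation over 40 h; viable cells give no appreciable fluorescence.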

[4] = qHTS RealTime-Glo MT Cell Viability Assay in HepG2 cells - 16 hour (AID 1224885); note: nearly all actives have a fitted effect of over 50% in size
In short: (§3)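 qHTS, HepG2, 600 cells/well, RealTime-Glo (NanoLuc + prosubstrate) added with cells; 5 h preincubation; DMSO compound addition; 37 C; luminescence at 0/8/16/24/32/40 h.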

[5] = qHTS RealTime-Glo MT Cell Viability Assay in HEK293 cells - 24 hour (AID 1224886); note: nearly all actives have a fitted effect of over 50% in size; note: potency is the fitted concentration of half-maximal effect
In short: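 Assay medium contained NanoLuc luciferase plus cell-permeant prosubstrate, added with HEK293 cells at 600 cells/well. After 5 h at 37 C/5% CO2 compounds were added; plates stayed at 37 C for 40 h with serial luminescence reads.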

[6] = qHTS RealTime-Glo MT Cell Viability Assay in HEK293 cells - 8 hour (AID 1224887); note: nearly all actives have a fitted effect of over 50% in size; note: potency is the fitted concentration of half-maximal effect
In short: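 Kinetic, non-lysing viability readout. Seed HEK293 (600/well) with reagent, incubate 5 h at 37 C/5% CO2, pin 23 nL compound in DMSO, incubate at 37 C, read luminescence at 0, 8, 16, 24, 32, 40 h.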

[7] = A CellTox Green Cytotoxicity Assay to monitor cytotoxicity in HEK293 cells - 16 hour (AID 1224888); note: nearly all actives have a fitted effect of over 35% in size
In short: as §2

[8] = qHTS RealTime-Glo MT Cell Viability Assay in HepG2 cells - 0 hour (AID 1224889); note: nearly all actives have a fitted effect of over 50% in size
In short: as §3

[9] = A CellTox Green Cytotoxicity Assay to monitor cytotoxicity in HepG2 cells - 8 hour (AID 1224890); note: nearly all actives have a fitted effect of over 45% in size
In short: as §1

[10] = qHTS assay to identify small molecule antagonists of the estrogen receptor alpha (ER-alpha) signaling pathway using the BG1 cell line in the presence of 0.1 nM 17-beta-estradiol - cell viability counter screen (AID 1259241); note: nearly all actives have a fitted effect of over 40% in size
In short: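 Estradiol-stimulated (0.1 nM) VM7Luc4E2 cells exposed to compounds 22 hr; viability measured by fluorescence of cleaved CellTiter-Fluor substrate after 30 min.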

[11] = qHTS assay to identify small molecule antagonists of the androgen receptor (AR) signaling pathway using the MDA cell line in the presence of 0.5 nM R1881 - cell viability counter screen (AID 1259242); note: nearly all actives have a fitted effect of over 45% in size
In short: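 Cells seeded at 3,000/well and allowed 5 hr at 37C, 0% CO2 before compound transfer and R1881 (0.5 nM final) addition; 16 hr later, live-cell protease fluorescence indicated cytotoxicity.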

[12] = molecular target: Estrogen receptor (Homo sapiens) (UniProt P03372); assay: qHTS assay to identify small molecule antagonists of the estrogen receptor alpha (ER-alpha) signaling pathway using the BG1 cell line in the presence of 0.1 nM 17-beta-estradiol (AID 1259244); note: nearly all actives have a fitted effect of over 50% in size
Chain of Estrogen receptor (Homo sapiens) (P03372 whole entry, looked up): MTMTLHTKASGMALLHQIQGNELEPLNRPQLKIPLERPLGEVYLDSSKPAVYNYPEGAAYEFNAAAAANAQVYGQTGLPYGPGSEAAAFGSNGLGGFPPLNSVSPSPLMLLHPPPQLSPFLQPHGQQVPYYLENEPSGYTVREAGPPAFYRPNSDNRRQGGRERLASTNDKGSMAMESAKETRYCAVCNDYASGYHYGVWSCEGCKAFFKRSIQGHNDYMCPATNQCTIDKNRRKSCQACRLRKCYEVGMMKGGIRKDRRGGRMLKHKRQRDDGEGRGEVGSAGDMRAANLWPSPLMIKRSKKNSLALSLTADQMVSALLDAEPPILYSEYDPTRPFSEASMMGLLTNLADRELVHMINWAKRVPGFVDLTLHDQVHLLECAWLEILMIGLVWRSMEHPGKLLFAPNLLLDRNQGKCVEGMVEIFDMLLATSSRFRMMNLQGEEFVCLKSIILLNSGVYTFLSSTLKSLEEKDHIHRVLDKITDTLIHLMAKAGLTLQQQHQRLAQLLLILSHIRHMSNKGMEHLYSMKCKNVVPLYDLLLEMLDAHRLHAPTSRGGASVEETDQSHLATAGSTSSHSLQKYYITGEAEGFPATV
In short: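 Luciferase signal from VM7Luc4E2 ERE-reporter cells, co-dosed with test compound and 0.1 nM final 17beta-estradiol for 22 h, read with ONE-Glo.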

[13] = qHTS assay to identify small molecule phospholipidosis (PLD) inducers (AID 1259344; active = well fitted curve in the direction sought with a large enough effect; an effect the other way counts as inactive or inconclusive)
In short: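 Read-out is LipidTOX Red fluorescence (ex 595/em 615) imaged in HepG2 cells after 24 h compound exposure at 37 C, with Hoechst nuclear counterstain (ex 352/em 461) allowing per-cell normalisation.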

[14] = qHTS assay to identify small molecule HDAC inhibitors - cell viability counter screen (AID 1259365)
In short: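 After overnight seeding at 1,500 cells per well, wild-type HCT-116 cultures took up compounds in DMSO for 2hr at 37 C. Viable cell content came from luminescence with CellTiter-Glo.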

[15] = qHTS assay to identify small molecule agonists of the sonic hedgehog signaling (Shh) pathway - cell viability counter screen (AID 1259366); note: nearly all actives have a fitted effect of over 50% in size
In short: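 Same-well cytotoxicity read. Gli1-Luc reporter 3T3 cells; compounds 24hr, 37C/5% CO2; CellTiter-Fluor fluorescence.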

[16] = A CellTox Green Cytotoxicity Assay to monitor cytotoxicity in HEK293 cells - 32 hour (AID 1224881); note: nearly all actives have a fitted effect of over 40% in size
In short: as §2

[17] = qHTS assay to identify small molecule HDAC inhibitors (AID 1259364); note: potency is the fitted concentration of half-maximal effect;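 note: wild-type HCT-116 cells with endogenous class I/II HDAC activity; nearly all actives have a fitted effect of over 45% in size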
In short: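 HCT-116 wt cells, 1,500/well, overnight attach. Compounds (DMSO) 2 h, 37 °C. HDAC-Glo I/II, 30 min RT. Luminescence.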

[18] = qHTS assay to identify small molecule antagonists of the sonic hedgehog signaling (Shh) pathway - cell viability counter screen (AID 1259367); note: nearly all actives have a fitted effect of over 55% in size
In short: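 Fluorescence read-out (CellTiter-Fluor, 1 hr at 37C) taken after 23 hr compound treatment of 3T3 Gli1-Luc cells stimulated with conditioned medium. Cells were seeded at 2,000 per well and pre-incubated 4 hr.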

[19] = qHTS assay to identify small molecule agonists of the sonic hedgehog signaling (Shh) pathway (AID 1259368; calls by dose curve;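 note: NIH/3T3-derived 3T3Gli1-Luc cells carrying a stable Gli1-driven firefly luciferase reporter; series mostly up to about 92 µM; nearly all actives have a fitted effect of over 15% in size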)
In short: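 Following a 24 hr incubation with DMSO-dissolved compounds at 37 C, 5% CO2, Gli1-Luc NIH/3T3-derived cells received luciferase reagent for 30 min at room temperature prior to luminescence measurement.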

[20] = molecular target: Androgen receptor (Homo sapiens) (UniProt P10275); assay: qHTS assay to identify small molecule antagonists of the androgen receptor (AR) signaling pathway using the MDA cell line in the presence of 0.5 nM R1881 (AID 1259243); note: nearly all actives have a fitted effect of over 50% in size; note: potency is the fitted concentration of half-maximal effect
Chain of Androgen receptor (Homo sapiens) (P10275 whole entry, looked up): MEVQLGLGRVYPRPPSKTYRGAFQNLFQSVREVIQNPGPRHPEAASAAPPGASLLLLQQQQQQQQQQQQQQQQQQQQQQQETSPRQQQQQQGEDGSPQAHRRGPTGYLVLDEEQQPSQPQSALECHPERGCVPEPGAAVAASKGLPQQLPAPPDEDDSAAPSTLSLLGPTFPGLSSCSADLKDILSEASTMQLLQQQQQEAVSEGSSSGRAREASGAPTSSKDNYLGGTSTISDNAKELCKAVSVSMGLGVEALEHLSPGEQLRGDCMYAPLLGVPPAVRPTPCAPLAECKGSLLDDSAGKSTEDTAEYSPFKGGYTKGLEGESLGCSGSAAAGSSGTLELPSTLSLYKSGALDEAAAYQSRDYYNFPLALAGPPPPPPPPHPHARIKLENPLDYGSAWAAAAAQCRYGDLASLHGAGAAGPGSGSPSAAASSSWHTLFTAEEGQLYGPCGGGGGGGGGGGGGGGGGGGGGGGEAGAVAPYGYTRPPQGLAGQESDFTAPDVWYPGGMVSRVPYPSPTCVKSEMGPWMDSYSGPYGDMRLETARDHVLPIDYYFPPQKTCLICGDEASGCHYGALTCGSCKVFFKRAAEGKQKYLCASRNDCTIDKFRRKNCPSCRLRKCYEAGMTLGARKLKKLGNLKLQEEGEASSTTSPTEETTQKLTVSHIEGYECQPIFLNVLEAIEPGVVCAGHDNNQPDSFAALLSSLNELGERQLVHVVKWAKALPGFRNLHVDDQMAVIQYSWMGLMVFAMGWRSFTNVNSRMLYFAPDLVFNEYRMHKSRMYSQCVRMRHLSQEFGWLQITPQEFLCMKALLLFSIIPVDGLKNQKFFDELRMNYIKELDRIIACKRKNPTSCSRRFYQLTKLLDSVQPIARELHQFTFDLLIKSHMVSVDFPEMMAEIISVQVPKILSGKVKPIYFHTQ
In short: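 Luminescence from an AR/GR-responsive MMTV-luciferase construct in MDA-kb2 breast carcinoma cells, read 30 min after ONE-Glo, following 16 hr co-treatment with compounds and 0.5 nM R1881.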
% is set by controls: 0 for no effect and ±100 for the full control effect.

Nc1c[n+](N2CCOCC2)no1
inactive: Potency [1] | Potency [2] | Potency [3] | Potency [4] | Potency [5] | Potency [6] | Potency [7] | Potency [8] | Potency [9] | outcome [10] | Potency [11] | outcome [12] | Potency [13] | outcome [14] | Potency [15]

C[N+](C)(C)CC(O)CC(=O)[O-] (stereo not drawn)
inactive: Potency [16] | Potency [2] | Potency [3] | Potency [6] | Potency [8] | outcome [10] | Potency [11] | Potency [13] | Potency [17] | outcome [14] | Potency [18] | outcome [19]

O=c1cc(-c2ccccc2)oc2ccccc12
inactive: Potency [1] | Potency [3] | Potency [4] | Potency [7] | Potency [8] | outcome [10] | Potency [11] | outcome [12] | PLD induction [13] -2.02% [at 3.15 µM] | outcome [14] | Potency [15] | Potency [18] | outcome [19]
active: Potency [5] 17.4 µM and 7.71 µM | Potency [6] 17.4 µM and 17.3 µM | Potency [20] 7.7 µM and 3.83 µM | Potency [17] 24.3 µM and 17.6 µM
inactive and 48.7 µM (active): Potency [2]

CC(C(=O)O)c1ccc(CC2CCCC2=O)cc1 (stereo not drawn)
inactive: Potency [16] | Potency [2] | Potency [3] | Potency [4] | Potency [6] | Potency [7] | Potency [9] | outcome [10] | Potency [11] | outcome [12] | Potency [13] | outcome [14] | Potency [15] | outcome [19]

c1ccc(CC2=NCCN2)cc1
inactive: Potency [1] | Potency [2] | Potency [3] | Potency [4] | Potency [5] | Potency [6] | Potency [7] | Potency [9] | outcome [10] | Potency [11] | outcome [12] | Potency [13] | Potency [17] | outcome [14] | Potency [15] | Potency [18] | outcome [19]

C=C[Si](OC(=C)C)(OC(=C)C)OC(=C)C
inactive: Potency [16] | Potency [2] | Potency [3] | Potency [5] | Potency [6] | Potency [7] | Potency [8] | Potency [9] | outcome [10] | Potency [11] | outcome [12] | Potency [17] | outcome [14] | Potency [18] | outcome [19]

CCOC(=O)c1c(C)n(C)c2ccc(O)cc12
inactive: Potency [1] | Potency [2] | Potency [3] | Potency [4] | Potency [5] | Potency [6] | Potency [7] | Potency [8] | Potency [9] | outcome [10] | Potency [11] | Potency [20] | Potency [13] | Potency [17] | outcome [14] | Potency [18] | outcome [19]

Cc1cnc(NS(=O)(=O)c2ccc(N)cc2)nc1
inactive: Potency [16] | Potency [2] | Potency [3] | Potency [5] | Potency [6] | Potency [7] | Potency [8] | Potency [9] | outcome [10] | Potency [11] | Potency [20] | outcome [12] | Potency [17] | outcome [14] | Potency [15] | Potency [18] | outcome [19]

CC/C=C\CC/C=C/C(OCC)OCC
inactive: Potency [1] | Potency [2] | Potency [3] | Potency [4] | Potency [5] | Potency [6] | Potency [7] | Potency [8] | Potency [9] | outcome [10] | Potency [11] | Potency [17] | outcome [14] | Potency [15] | Potency [18] | outcome [19]

N=C(N)c1ccc2cc(OC(=O)c3ccc(N=C(N)N)cc3)ccc2c1
inactive: Potency [16] | Potency [2] | Potency [3] | Potency [5] | Potency [6] | Potency [7] | Potency [8] | Potency [9] | outcome [10] | Potency [11] | outcome [12] | Potency [13] | outcome [14] | Potency [15] | Potency [18] | outcome [19]
active: Potency [17] 59.6 nM

CCOc1ccc(C(=O)OCCN(CC)CC)cc1
inactive: Potency [1] | Potency [2] | Potency [3] | Potency [4] | Potency [5] | Potency [6] | Potency [7] | Potency [8] | Potency [9] | outcome [10] | Potency [11] | Potency [20] | Potency [13] | Potency [17] | outcome [14] | Potency [18] | outcome [19]

CC1(C)C(O)C(C)(C)C1O (stereo not drawn)
inactive: Potency [1] | Potency [2] | Potency [3] | Potency [4] | Potency [5] | Potency [6] | Potency [7] | Potency [8] | Potency [9] | outcome [10] | Potency [11] | Potency [20] | outcome [12] | Potency [17] | outcome [14] | Potency [15] | Potency [18] | outcome [19]

CCn1nc(C(=O)O)c(=O)c2cc3c(cc21)OCO3
inactive: Potency [16] | Potency [2] | Potency [3] | Potency [4] | Potency [6] | Potency [7] | Potency [8] | Potency [9] | outcome [10] | Potency [11] | Potency [20] | outcome [12] | Potency [13] | Potency [17] | outcome [14] | Potency [15] | Potency [18] | outcome [19]

CC(C)(CC(=O)O)C(=O)O
inactive: Potency [16] | Potency [3] | Potency [4] | Potency [5] | Potency [6] | Potency [7] | Potency [8] | Potency [9] | outcome [10] | Potency [11] | Potency [20] | outcome [12] | Potency [17] | outcome [14] | Potency [15] | Potency [18] | outcome [19]
